The results in this text go back to PubChem BioAssay AID588458 (Sanford-Burnham Center for Chemical Genomics, 2011).

Screen size: about 360,000 compounds; about 3,000 (0.83%) were called active. No stated cut-off is given here; in the data, active means inhibition above about 50%; inactive means the rest. Shown is part of a subset that was picked to be rich in actives.

Chain of DNA (cytosine-5)-methyltransferase 1 (Homo sapiens) (P26358 504-1616 limits assumed): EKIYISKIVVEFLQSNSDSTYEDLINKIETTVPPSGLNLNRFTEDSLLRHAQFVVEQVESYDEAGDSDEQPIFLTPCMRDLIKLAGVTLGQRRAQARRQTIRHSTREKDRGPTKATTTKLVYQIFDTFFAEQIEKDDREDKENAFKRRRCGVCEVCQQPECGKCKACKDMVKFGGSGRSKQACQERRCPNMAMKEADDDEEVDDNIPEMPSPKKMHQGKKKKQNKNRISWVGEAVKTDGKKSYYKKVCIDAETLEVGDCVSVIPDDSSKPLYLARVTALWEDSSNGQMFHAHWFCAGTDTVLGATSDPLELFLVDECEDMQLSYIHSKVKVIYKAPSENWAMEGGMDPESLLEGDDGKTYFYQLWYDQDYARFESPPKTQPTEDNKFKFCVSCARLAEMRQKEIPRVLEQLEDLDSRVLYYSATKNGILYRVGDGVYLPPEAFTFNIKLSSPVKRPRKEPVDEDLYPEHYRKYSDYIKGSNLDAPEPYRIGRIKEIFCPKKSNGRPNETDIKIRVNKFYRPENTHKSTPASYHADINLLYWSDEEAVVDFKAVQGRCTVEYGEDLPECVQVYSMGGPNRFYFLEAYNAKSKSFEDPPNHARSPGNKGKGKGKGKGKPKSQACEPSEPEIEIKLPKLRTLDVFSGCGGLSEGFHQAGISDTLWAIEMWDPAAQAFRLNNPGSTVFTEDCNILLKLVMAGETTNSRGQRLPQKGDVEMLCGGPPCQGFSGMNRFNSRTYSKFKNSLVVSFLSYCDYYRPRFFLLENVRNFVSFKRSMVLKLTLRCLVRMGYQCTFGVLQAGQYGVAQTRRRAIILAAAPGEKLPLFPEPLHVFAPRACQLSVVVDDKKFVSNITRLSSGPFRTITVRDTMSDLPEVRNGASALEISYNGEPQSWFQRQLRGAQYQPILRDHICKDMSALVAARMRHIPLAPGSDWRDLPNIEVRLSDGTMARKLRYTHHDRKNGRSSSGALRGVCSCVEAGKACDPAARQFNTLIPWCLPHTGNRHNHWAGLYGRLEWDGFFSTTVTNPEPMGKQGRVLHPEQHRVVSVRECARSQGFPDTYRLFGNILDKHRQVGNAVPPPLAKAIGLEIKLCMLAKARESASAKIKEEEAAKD

This test addresses DNA (cytosine-5)-methyltransferase 1 (Homo sapiens) (UniProt P26358). Put plainly: inhibition of DNA methyltransferase DNMT1 – biochemical, molecular beacon, fluorescence, HinP1I cleavage, uHTS, primary screen (AID 588458). Conditions: at 10 µM, hits give high values.
With `CC(=O)c1ccc(Nc2nc(C(N)c3ccccc3)cs2)cc1` (centres undefined), the inhibition (reported as % activation of signal) was 80.3% (active). To `COc1ccc(NC(=O)CC2C(=O)NC3CCCCC3N2C(=O)c2ccc(F)cc2)cc1` (centres undefined) belongs 4.5% (inactive); to `COCC(=O)N(C)[C@H]1C[C@H]2c3cc(Oc4ccccc4C)ccc3CCN2C(=O)[C@H]1[C@H](C)O`, -0.44% (inactive); to `O=C(Nc1ccc(N2CCN(C(=O)C3CC3)CC2)cc1)c1cccs1`, -1.58% (inactive). To `CC1=C(C(=O)N2CCOCC2)CC(CC(=O)NCCCN(C)C)C(=O)N1Cc1ccc(C(C)(C)C)cc1` (centres undefined) belongs 2.88% (inactive); to `Cc1ccc(C(C(=O)NCC2CCCO2)N(C(=O)c2snc(C(N)=O)c2N)c2ccc(C(C)C)cc2)o1` (centres undefined), 0.65% (inactive); to `CCN(C(=O)CSc1nnc2ccccn12)C1CCS(=O)(=O)C1` (centres undefined), 3.22% (inactive). Next, `COc1ccc(Cl)cc1S(=O)(=O)Nc1cccc(C(=O)O)c1`: -3.3% (inactive); `O=C1CSC(=S)N1/N=C/c1ccc(O)c([N+](=O)[O-])c1`: 76.8% (active). Regarding `Cc1ccc2c(c1)N(CC(=O)N1CCC(C)CC1)C(=O)c1cccnc1O2`, the inhibition (reported as % activation of signal) was -0.74% (inactive). To `O=C(NNc1c2ccccc2nc2ccccc12)c1cc2ccccc2cc1O` belongs -19.2% (inactive); to `CC(C)Cc1nc(Cl)c(C#N)c2c1CCC2`, 3.27% (inactive). To `CSc1nc(-c2ccco2)nn1C(=O)c1ccccc1Cl` belongs 4.2% (inactive); to `CC(C)Nc1nnc(SCC(=O)c2c[nH]c3ccccc23)s1`, -9.78% (inactive); to `Cc1ccc(CNC(=O)CSc2nnc3c(n2)[nH]c2ccc(F)cc23)cc1`, 57.3% (active). Take `CCCn1nc(C(=O)OCc2nc(N)nc(Nc3ccccc3C)n2)c2ccccc2c1=O`: the inhibition (reported as % activation of signal) was -3.44% (inactive). As to `C=C(Br)CN1CCN(CC(=C)Br)CC1`, the inhibition (reported as % activation of signal) is 1.67% (inactive). Next, `OCC(O)C1OCOC(C(O)CO)C1O` (centres undefined): -1.63% (inactive); `CC(=O)c1ccc(NC(=O)c2ccc3c(Cl)c4c(nc3c2)CCCC4)cc1`: 76.2% (active). To `CC(=O)Nc1ccc(SCC(=O)NC(=O)c2ccc(Cl)cc2)cc1` belongs 69.8% (active); to `CC(C(=O)NC1CCS(=O)(=O)C1)N1C(=O)/C(=C/c2ccc(Cl)cc2)SC1=S` (centres undefined), -2.43% (inactive); to `Cn1cccc1Cc1nnc(SCC(=O)NCc2ccc3c(c2)OCO3)n1CCc1ccccc1`, 6.75% (inactive). To `O=C(NCCN1CCOCC1)c1cc(Sc2cccc(Cl)c2)nc2ccccc12` belongs -4.33% (inactive).

For `c1coc(-c2nc3nc4ccccc4n3nc2-c2ccco2)c1`, the inhibition (reported as % activation of signal) was 86.2% (active). To `O=C(NCCc1ccc(F)cc1)c1ccc(S(=O)(=O)N2CCCCC2)cc1` belongs -2.12% (inactive); to `CC1(C)Cc2nc3sc4c(SCC(=O)NC(c5ccccc5)c5ccccc5)ncnc4c3cc2CO1`, 50% (active); to `CCC[C@@H]1C[C@@]1(CCC)[C@@H](NC(=O)c1ccccc1)c1ccc(C(=O)OC)cc1`, -1.36% (inactive). To `O=C(Cc1ccc([N+](=O)[O-])cc1)NCCS(=O)(=O)N1CCN(c2ccccc2)CC1` belongs -1.35% (inactive).

`Cc1ccc(-c2nnc(-c3ccc(NC(=O)c4cccs4)cc3)o2)cc1`: the inhibition (reported as % activation of signal) is 62.6% (active). For `COCCNC(=O)CN(Cc1ccco1)C(=O)CCC(=O)Nc1nccs1`, the inhibition (reported as % activation of signal) is 0.73% (inactive).

Take `CC1(Oc2ccc(Cl)cc2)CCN(Cc2csc3ccccc23)C1` (centres undefined): the inhibition (reported as % activation of signal) was 1.6% (inactive).

On to `CCS(=O)(=O)C1=NSC2=NC(=O)/C(=C\c3ccc(OS(=O)(=O)c4ccccc4)cc3)C(=N)N21`, for which the inhibition (reported as % activation of signal) is -8.29% (inactive).

With `CCOc1ccccc1-n1c(SCC(=O)N2CCCC2)nnc1-c1ccoc1C`, the inhibition (reported as % activation of signal) was 7.56% (inactive). For the molecule `CCOC(=O)Cc1csc(NC(=O)COc2ccc3c(C)cc(=O)oc3c2)n1`, the inhibition (reported as % activation of signal) was -0.49% (inactive).

As for `O=C(COC(=O)c1ccc(F)cc1F)Nc1ncccn1`, the inhibition (reported as % activation of signal) was 67.4% (active). Turning to `COc1cc(C2C(N3C(=O)c4ccccc4C3=O)C(=O)N2c2ccc(C)c(C)c2)cc(OC)c1OC` (centres undefined), the inhibition (reported as % activation of signal) is -2.9% (inactive). Next, `Cc1cc(C(=O)OCC(=O)NCc2ccco2)c(C)n1-c1ccccc1`: 55.9% (active).

For the molecule `COCCn1cnnc1SCC(=O)Nc1cccc(S(=O)(=O)N2CCCCC2)c1`, the inhibition (reported as % activation of signal) was -1.49% (inactive). As for `Cc1ccc(C(=O)NNc2ncnc3ccccc23)cc1`, the inhibition (reported as % activation of signal) is 2.1% (inactive).

On to `CN1CCN(C(=O)C(=O)c2cn(CC(=O)N3CCCC3)c3ccccc23)CC1`, for which the inhibition (reported as % activation of signal) was 1.12% (inactive). Next, `COc1cc2c(cc1OC)C(Cc1cc(OC)c(OC)cc1[N+](=O)[O-])=NCC2`: -13.1% (inactive). Take `Nc1ccc2nc3c(=O)[nH]c(=S)[nH]c3nc2c1`: the inhibition (reported as % activation of signal) is 129% (active). Next, `CCc1ccccc1NC(=O)CN(C)C(=O)c1cc(C2CC2)nn1-c1ccccc1`: -2.35% (inactive); `CCCCn1nnnc1C(c1cccc(OC)c1OC)N1CCN(C/C=C/c2ccccc2)CC1` (centres undefined): -2.12% (inactive). Next, `O=C(COC(=O)c1cnc(Cl)c(Cl)c1)NCc1ccco1`: 30.3% (inactive).

`CC(C)C(=O)Nc1ccc2c(c1)oc1ccccc12`: the inhibition (reported as % activation of signal) is -5.97% (inactive). With `COc1ccc(NC(=O)COc2ccc(C(=O)OCC(=O)N(C)C3CCS(=O)(=O)C3)cc2OC)cc1` (centres undefined), the inhibition (reported as % activation of signal) was 8.48% (inactive). Next, `CCn1ccnc1CNC(=O)CC1C(=O)NCCN1Cc1ccc(F)cc1Cl` (centres undefined): -0.81% (inactive); `Cc1ccn2c(c1)nc(=O)c1cc(S(=O)(=O)N3CCC(C)CC3)ccc12`: 2.87% (inactive).

Turning to `COCCNC(=O)C1(C)CCCN(Cc2cccc(F)c2)C1` (centres undefined), the inhibition (reported as % activation of signal) was -1.11% (inactive). Next, `CCOc1cc(CN2CCCC(CO)(Cc3ccc(F)cc3F)C2)ccc1OC` (centres undefined): 60.8% (active); `O=C(Nc1cccc(F)c1)c1coc(=O)c(Br)c1`: -1.29% (inactive).

As to `NC(=O)C1CCCN(CC(=O)N2CCN(c3ccccc3)CC2)C1` (centres undefined), the inhibition (reported as % activation of signal) is 1.67% (inactive).

Take `COc1ccccc1CNS(=O)(=O)c1c(C)[nH]c(C)c1C(=O)N1CCCCC1`: the inhibition (reported as % activation of signal) is 2.18% (inactive). To `CCCOc1ccc2c3c(c(=O)oc2c1OCCC)CCC3` belongs 5.15% (inactive).

Consider `COc1ccccc1-n1nnnc1S(=O)(=O)Cc1ccc(Cl)cc1`, for which the inhibition (reported as % activation of signal) is 22% (inactive). For the molecule `CSC1=NC2(C)CCCCC2C12C=CC(=O)C=C2` (centres undefined), the inhibition (reported as % activation of signal) is -0.69% (inactive). To `COc1cccc(C(=O)Nc2ccc(N3CCCC3)cc2)c1` belongs 91.3% (active); to `c1ccc2c(-c3nn4nnnc4c4ccccc34)cccc2c1`, -1.65% (inactive); to `COc1cc(OC)cc(C(=O)NNC(=O)Cc2cccs2)c1`, 7.66% (inactive). To `CCOc1ccccc1C1NC(=O)NC(C)=C1C(=O)OCc1ccco1` (centres undefined) belongs -2.52% (inactive); to `CCCCC(=O)N(c1ccc(OC)cc1)C1C=CS(=O)(=O)C1` (centres undefined), -1.75% (inactive). With `CCCCN1C(=O)/C(=C/C=C2/C=Cc3ccccc3N2CC)SC1=S`, the inhibition (reported as % activation of signal) is 3.13% (inactive). In the case of `COC(=O)C1=C(C)NC(=S)NC1c1ccc(OCC(=O)N2CC(C)OC(C)C2)c(OC)c1` (centres undefined), the inhibition (reported as % activation of signal) is -3.49% (inactive). To `COc1ccc(Br)cc1/C=N/Nc1ccc(S(=O)(=O)Nc2ccccc2C(=O)O)cc1[N+](=O)[O-]` belongs 97.5% (active); to `O=C(c1ccc(CS(=O)Cc2ccccc2Cl)o1)N1CCN(c2ccccc2)CC1` (centres undefined), 5.54% (inactive); to `Nc1nc(NCc2ccccc2)n(-c2ccccc2)n1`, -0.22% (inactive). `N#Cc1ccccc1NC(=O)c1ccc2c(c1)OCO2`: the inhibition (reported as % activation of signal) was 2.15% (inactive). Take `O=C(c1ccc(F)cc1)c1cn(Cc2ccc(F)cc2)c2cc3c(cc2c1=O)OCCO3`: the inhibition (reported as % activation of signal) is -8.26% (inactive).

As for `C=CC1=C(C(=O)O)N2C(=O)[C@@H](NC(=O)/C(=N/OCC(=O)O)c3csc(N)n3)[C@H]2SC1`, the inhibition (reported as % activation of signal) is -43.7% (inactive). To `CN(Cc1ccc2nsnc2c1)Cc1nc(Cc2cccc(F)c2)no1` belongs 14.7% (inactive); to `Cn1c(=O)c2[nH]c(NCC3CCCO3)nc2n(-c2ccccc2)c1=O` (centres undefined), 3.06% (inactive); to `Oc1c(C(c2ccco2)N2CCC3(CC2)OCCO3)sc2ncnn12` (centres undefined), 84.4% (active). Next, `O=c1c2cc([N+](=O)[O-])ccc2nc2n1CCC2`: 2.73% (inactive); `Cc1ccc(NS(=O)(=O)c2c(C)[nH]c(C)c2C(=O)N2CCCCC2)c(C)c1`: 12.2% (inactive); `CC1CCC(C(C)C)C(=O)/C1=C\c1ccc(NC(=O)CCC(=O)O)cc1` (centres undefined): 0.83% (inactive).

Take `O=C(Nc1nc(-c2ccco2)c(-c2ccco2)s1)c1ccco1`: the inhibition (reported as % activation of signal) was 80.6% (active). Take `COc1ccc(OC)c(NC(=O)c2cc(-c3cc(F)ccc3OCC3CCCO3)n[nH]2)c1` (centres undefined): the inhibition (reported as % activation of signal) is 105% (active). `O=S(=O)(Nc1nccs1)c1ccc2c(c1)OCCO2`: the inhibition (reported as % activation of signal) was 0.9% (inactive). To `Cc1ccccc1CC1(CO)CCCN(Cc2ccc3c(c2)OCCO3)C1` (centres undefined) belongs -0.5% (inactive); to `O=C(COc1ccc([N+](=O)[O-])cc1)Nc1ccc(N2CCCC2)cc1`, 92.5% (active). Consider `COc1ccc(-c2[nH][nH]c(=O)c2NC(=O)c2ccc([N+](=O)[O-])cc2)cc1`, for which the inhibition (reported as % activation of signal) is -19.5% (inactive). Regarding `CCC(C)OC(=O)C(C)Oc1ccc(-c2ccccc2)cc1` (centres undefined), the inhibition (reported as % activation of signal) was -3.17% (inactive).

As to `CCN(Cc1ccncc1)C(=O)CCc1ccccc1`, the inhibition (reported as % activation of signal) is -1.63% (inactive). To `O=C(NC1(C(F)(F)F)NC(=O)N(Cc2cccnc2)C1=O)c1ccccc1Cl` (centres undefined) belongs 5.41% (inactive); to `COc1ccc(C)cc1NC(=O)CCCN1C(=O)NC(C)(C)C1=O`, 2.66% (inactive).

For the molecule `CC1CCN(C(=O)COC(=O)CCC(=O)c2cccs2)CC1`, the inhibition (reported as % activation of signal) is 0.68% (inactive). Next, `O=C(Oc1ccc(-c2nc(-c3ccccn3)no2)cc1)c1ccccc1`: 52.9% (active).

Regarding `O=C(O)CSc1ccc(S(=O)(=O)N2CCCC2)cn1`, the inhibition (reported as % activation of signal) was -4.98% (inactive).
